Bioassay records as filed in PubChem.
KB-V1 MDR tox: qHTS assay for MDR1-selective chemotherapeutics: Primary screen using the drug-selected MDR subline cells KB-V1; KB-V1 MDR cells viability, CellTiter-Glo, 72 h; Potency, µM (titrated, usually from 46.1 µM), most hits filed as cytotoxic; 3.4% of 400,000 active; note: % is set by controls: 0 for no effect and ±100 for the full control effect; nearly all actives have a fitted effect of over 60% in size
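Compound-treated KB-V1 multidrug-resistant cells, 72 h, 37 degrees C; viability by CellTiter-Glo. Fitted qHTS curves give the values.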
SW480 rerep: A quantitative high throughput screen for small molecules that induce DNA re-replication in SW480 colon adenocarcinoma cells; SW480 DNA re-replication, Hoechst DNA content imaging, 48 h; Potency, µM (doses to about 46.1 µM), inactives show top-dose re-replication activation, most hits filed as activators; 1.8% of 340,000 active; note: % of control where 0% means no effect; nearly all actives have a fitted effect of over 55% in size
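DNA re-replication was detected as more nuclei of elevated Hoechst intensity after 48 hr exposure to compound (23 nL pinned per well of 250 cells).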
MCF10A rerep: A quantitative high throughput screen for small molecules that induce DNA re-replication in MCF 10a normal breast cells | MCF 10A DNA re-replication, Hoechst nuclear intensity, 48 h | Potency, µM (highest dose often 46.1 µM), without a hit: at the top dose activity, positive = re-replication, usual class: activators | 2.9% of 350,000 active | AID 624296, 2012; note: % of control where 0% means no effect; nearly all actives have a fitted effect of over 50% in size
KB-3-1 cytotox: qHTS assay for MDR1-selective chemotherapeutics: Primary screen using the parental adenocarcinoma cell KB-3-1; KB-3-1 viability, CellTiter-Glo ATP luminescence, 72 h; Potency, µM (top dose mostly 46.1 µM), hits mostly cytotoxic; 1.4% of 400,000 active; AID 1347075, 2019; note: % is set by controls: 0 for no effect and ±100 for the full control effect; nearly all actives have a fitted effect of over 60% in size
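72 h, 37 °C compound treatment of KB-3-1 parental cells; CellTiter-Glo added, 10 min, luminescence read. Data corrected against DMSO-only plates and normalized before curve fitting.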
PINK1 expr mod: A Quantitative High throughput Screen to Identify Chemical Modulators of PINK1 Expression; 0.2% of 410,000 active; PINK1 immunofluorescence, high-content cytometry, 24 h; Potency, µM (highest dose often 76.6 µM), for inactives: at the top dose activation (PINK1 increase), most hits filed as activators; active = well fitted activation curve with a large enough effect; inconclusive = small, poorly fitted or top-dose-only effect; cell line not stated here; note: % of control where 0% means no effect; nearly all actives have a fitted effect of over 65% in size
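Readout is PINK1 immunofluorescence, quantified alongside mitochondrial, cell and nuclear markers by laser-scanning microplate cytometry. Cells from a stable line were exposed to compound titrations (5 concentrations) for 24 hours, with CCCP controls.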
The depositor's hits bear a star; i = inactive; ? = inconclusive; . = no result given; ! = not confirmed by another sample; [ ] = remark or other dose. This is a sample that favours compounds with a hit; in the whole collection about 6.7% have one here. Unless noted, calls come from the whole dose curve; as a rule, active = well fitted curve in the direction sought with a large enough effect; inconclusive = small, poorly fitted or top-dose-only effect, or another doubt; inactive = no such curve, though single readings can be large; an effect the other way counts as inactive or inconclusive. Potency is the fitted concentration of half-maximal effect.

SMILES	KB-V1 MDR tox	SW480 rerep	MCF10A rerep	KB-3-1 cytotox	PINK1 expr mod
Cc1cc(C(=O)Nc2sc3c(c2C#N)CCC3)no1	16.4µM*	?	8.2µM*	?	13.8%[38.3 µM]
Cc1ccc(C(=O)OCC(=O)NCc2ccc(F)cc2)o1	i	2.3%	-3.6%	i	1.2%
O=[N+]([O-])c1ccc(S(=O)(=O)N(CCCN2CCOCC2)Cc2cccs2)cc1	?	-70.7%	5.4%	i	-0.8%
O=C(Nc1cc(S(=O)(=O)N2CCOCC2)ccc1N1CCOCC1)c1ccccc1Cl	i	3.3%	-1.3%	i	-0.3%
COc1ccc(Cl)cc1NC(=O)CN(C)C(=O)c1cccc(S(=O)(=O)N2CCN(C)CC2)c1	20.6µM*	0.1%	10.7%	i	0.8%
CC(NCc1ccc(-c2ccccc2)cc1)C(O)c1ccccc1 (stereo not drawn)	i	4.11µM*	25.9µM*	i	-2.0%
O=C(Nc1ccc(SC(F)F)cc1)c1ccccc1F	i	23.5%	3.5%	i	5.0%
COc1cccc(/C=N/NC(=O)COc2cccc3cccnc23)c1O	i	13µM*	?	?	2.6%
Cc1[nH]c2c(C)cccc2c1CCNC(=O)c1ccc2c(c1[N+](=O)[O-])C(=O)c1ccccc1C2=O	i	18.4µM*	7.94µM*	?	0.4%
COc1ccc(-c2cc(-c3ccccc3)c(C#N)c(S(C)=O)n2)cc1 (stereo not drawn)	i	?	5.17µM*	?	-2.9%
COc1ccc(NC(=O)C2(S(=O)(=O)c3ccc(C)cc3)CC2)cc1OC	i	-9.5%	-10.6%	i	-0.1%
CCCNC(=O)c1cc(S(=O)(=O)N2CCC3(CC2)OCCO3)ccc1F	i	.	.	i	0.0%
COc1ccc(NC(=O)CSC2=C(C#N)C(c3ccco3)C(C(=O)Nc3nc4ccccc4s3)=C(C)N2)cc1 (stereo not drawn)	i	9.2µM*	?	?	4.1%
COc1cc(OC)c(Nc2c3c(nc4nc(-c5cccs5)nn24)CCCC3)cc1Cl	i	.	.	i	6.6%
O=C(Nc1ccc(S(=O)(=O)NCc2ccccc2)cc1)c1ccc(Br)o1	i	-3.0%	1.0%	i	2.0%
Cc1cccc(C)c1OCC(=O)NNC(=S)NC(=O)C1CC1	i	?	-30.0%	?	1.8%
Cc1sc2nc(C)n(/N=C/N(C)C)c(=O)c2c1C	i	14.6µM*	0.3%	i	-1.5%
COC(=O)c1cc(=O)nc(NN=Cc2ccco2)s1	i	.	.	i	1.5%
CCCCCN=Cc1c(C)[nH]n(-c2nc3ccccc3s2)c1=O	2.31µM*	11.6%	17.8%	2.59µM*	5.9%[38.3 µM]
CN(Cc1ccccc1)S(=O)(=O)c1ccc(Cl)c(C(=O)NCc2ccc3c(c2)OCO3)c1	11.6µM*	-99.7%	-1.6%	i	?
CCOC(=O)c1sc2c(c1C)C(c1cccs1)C1=C(CCCC1=O)N2 (stereo not drawn)	i	?	9.2µM*	?	2.2%
OCC[C@H]1NCc2cc(CO)cc(-c3ccccc3)c21	i	-3.3%	?	i	-0.6%
CC1CCC(C(C)C)C(OC(=O)Cn2c(-c3ccc(Br)cc3)[n+](C)c3ccccc32)C1 (stereo not drawn)	?	?	?	18.4µM*!	-1.5%
Cc1ccc2cc(C#N)c(N3CCN(C(=O)c4ccccc4)CC3)nc2c1	i	?	0.581µM*	i	1.5%
CC(Sc1nnc(NC2CC2)s1)C(=O)Nc1ccc(N2CCOCC2)cc1 (stereo not drawn)	i	-6.9%	4.0%	i	-0.9%
SMILES	KB-V1 MDR tox	SW480 rerep	MCF10A rerep	KB-3-1 cytotox	PINK1 expr mod
COc1ccc(CNC(=O)CN(C(=O)c2snc(C(N)=O)c2N)c2ccccc2F)cc1	i	-11.1%	4.2%	i	1.9%
O=C(CCNc1ccccc1)c1cccc([N+](=O)[O-])c1	i	8.2µM*	3.66µM*	i	2.6%[38.3 µM]
CN1C(=O)/C(=C\c2ccccc2OCc2ccccc2)SC1=S	i	-2.2%	1.3%	i	?
CNc1c(Cl)cc(/C=C2\C=Cc3ccccc32)cc1Cl	i	.	.	i	-0.2%
Cc1onc(-c2c(F)cccc2Cl)c1C(=O)OCC(=O)Nc1cccc(S(=O)(=O)N(C)C)c1	4.11µM*	-0.5%	7.2%	?	1.6%
Cc1cccc(N2CCN(C(=O)c3c(-c4ccccc4)noc3C)CC2)c1C	3.66µM*	?	3.66µM*	?	2.1%
CCOc1ccc(NC(=O)COC(=O)c2ccccc2OCC(=O)N(C)C)cc1	i	.	.	?	-0.7%
Cc1nc(N/N=C/c2ccccn2)sc1C	?	20.6µM*	?	25.9µM*	12.1%
O=C(Nc1ccccc1)c1ccc(-c2ccc([N+](=O)[O-])cc2)o1	i	0.5%	23.1µM*	?	8.9%
CCn1cc(C(=O)Nc2ncccc2O)c(=O)c2cc(F)c(N3CCN(C(=O)c4ccco4)CC3)cc21	i	-7.8%	-2.2%	i	?
COc1cc(OC)cc(C(=O)NCC2CCCN(Cc3ccc(SC)cc3)C2)c1 (stereo not drawn)	i	20.8%	3.4%	i	4.5%
CC(=O)OC[C@H]1O[C@@H](n2ncc(=O)[nH]c2=O)[C@H](OC(C)=O)[C@@H]1OC(C)=O	8.2µM*	?	-12.4%	3.26µM*	-0.7%
COc1ccc(C)cc1NC(=O)c1cnc2scc(C)n2c1=O	i	?	23.1µM*	i	3.7%
COC(=O)c1cc2c(=O)c3ccccc3oc2nc1/C=C/N(C)C	i	-6.8%	-9.9%	i	?
CCOC(=O)[C@H]1[C@H]2COc3ccc(OC)cc3[C@@H]2N2C(=O)c3cc(OC)ccc3NC(=O)[C@@]12C	?	6.51µM*	-4.8%	i	2.2%
COc1ccc(/C=N/OCC(=O)NC(c2ccccc2)c2ccccc2)cc1OC	2.31µM*	0.3%	21.2%	?	1.4%
Cc1ccc(NC(=O)CSc2nc3ccc(Nc4nc(N5CCOCC5)nc(N5CCOCC5)n4)cc3s2)cc1	?	?	5.8µM*	?	-0.7%
O=C(NC(=S)Nc1nc(-c2ccc(Cl)cc2)cs1)c1cccs1	i	-136.9%	?	i	6.2%
COc1ccc(OC)c(NC(=O)c2nc(SCc3ccc(F)cc3)ncc2Cl)c1	.	.	.	.	2.6%
Cc1ccc(-n2ncc3c(N4CCCC4)ncnc32)c(C)c1	i	-3.1%	9.2%	i	.
